BoNT A protease – BoNT/A light chain protease inhibitors, primary screen, biochemical, flow cytometry, MLPCN library; Botulinum neurotoxin type A light chain protease (Clostridium botulinum A str. ATCC 3502); multiplex microsphere protease substrate cleavage; AID 588499, 2011; hit rate 0.17% among 360,000; inhibition, % at 10 µM; also: plate controls were buffer without enzyme for full effect and enzyme alone for no effect
Anthrax LF inh2 – Bacillus anthracis LF protease inhibitors, primary screen, biochemical, multiplex microsphere, MLPCN library. Lethal factor (Bacillus anthracis), P15917. multiplex microsphere protease cleavage assay. inhibition, % at 10 µM. hit rate 0.12% among 360,000; also: plate controls were buffer without enzyme for full effect and enzyme alone for no effect
BoNT-F LC inh – BoNT/F light chain protease inhibitors, primary screen, biochemical, flow cytometry, MLPCN library | Botulinum neurotoxin type F light chain protease (Clostridium botulinum) | Multiplex microsphere protease cleavage assay | inhibition, % at 10 µM | hit rate 0.22% among 360,000 | AID 588497, 2011; in the data active = inhibition above about 35%, passing the limit was not always enough; inconclusive = no clear call, values can overlap the other calls; also: plate controls were buffer without enzyme for full effect and enzyme alone for no effect
Bead autofluor – flagged as autofluorescent in microsphere protease counterscreen. compound autofluorescence counterscreen, microsphere flow cytometry; active compounds read high. hit rate 3.1% among 360,000. fluorescence intensity (concentration not given with the values); in the data active = fluorescence intensity above about 16000; inconclusive = no clear call, values can overlap the other calls
MazEF act – activators of E. coli MazEF toxin-antitoxin RNase, primary screen, biochemical, fluorescence, uHTS; Endoribonuclease toxin MazF (Escherichia coli (strain K12)), P0AE70; FAM/BHQ RNA-DNA oligo cleavage fluorescence, 5 h; activation, % at 20 µM; hit rate 0.32% among 350,000; in the data active = activation above about 50%
Target sequence (P0AE70 whole entry, looked up): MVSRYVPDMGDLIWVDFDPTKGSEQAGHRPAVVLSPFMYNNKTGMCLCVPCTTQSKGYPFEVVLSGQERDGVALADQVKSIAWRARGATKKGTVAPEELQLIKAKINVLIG
An asterisk follows results filed as active. An excerpt weighted towards active compounds, which were near 3.7% of everything screened. Rule as the data show it, unless noted: active = inhibition above about 30%; inconclusive = no clear call, values can overlap the other calls; inactive = below that.

O=C(CCCCC(=O)NCc1cccs1)NCc1cccs1 was read as BoNT A protease -1, Anthrax LF inh2 3, BoNT-F LC inh -6, Bead autofluor 8657 and MazEF act 4.
`OC(c1ccccc1)c1ccccc1CN1CCCNC1=S` (centres undefined) gave BoNT A protease 0, Anthrax LF inh2 -4, BoNT-F LC inh -7, Bead autofluor 3048 and MazEF act -5.
Screening O=C(Nc1ccc(F)c(Cl)c1)c1cc(C2CCCCN2C(=O)c2cccs2)on1 (centres undefined) returned BoNT A protease 0, Anthrax LF inh2 -2, BoNT-F LC inh 0 and Bead autofluor 2878.
Screening CCn1c(COc2cccc(OC)c2)nnc1SCC(=O)Nc1cc(OC)ccc1OC returned BoNT A protease -2, Anthrax LF inh2 -10, BoNT-F LC inh -4, Bead autofluor 23149* and MazEF act 3.
Screening COc1ccc(C(C#N)=Cc2ccc(N(C)CCC#N)cc2)cc1 returned BoNT A protease 0, Anthrax LF inh2 -2, BoNT-F LC inh -10, Bead autofluor 4083 and MazEF act -96.
`COc1cc(C(=O)OCC(=O)NC2CCCC2)cc(NC(=O)c2ccco2)c1OC` gave BoNT A protease -1, Anthrax LF inh2 -6, BoNT-F LC inh -6, Bead autofluor 20665* and MazEF act 3.
Screening O=C1NC[C@H](CCCCN2CCN(CC3CCCCC3)C(=O)C2=O)N(CCC2CCCCC2)C1=O returned BoNT A protease -2, Anthrax LF inh2 2, BoNT-F LC inh -6 and Bead autofluor 4704.
`O=[N+]([O-])c1ccc(-c2nc(Nc3cccc(O)c3)c3ccccc3n2)cc1` gave BoNT A protease 1, Anthrax LF inh2 1, BoNT-F LC inh 19, Bead autofluor 4006 and MazEF act 123*.
For NC(=O)C1C(=O)c2ccccc2C1(C[N+](=O)[O-])c1ccccc1 (centres undefined) the results were BoNT A protease 0, Anthrax LF inh2 -4, BoNT-F LC inh 0, Bead autofluor 3607 and MazEF act -29.
Screening CCCCOC(=O)c1ccc(NC(=O)c2ocnc2C)cc1 returned BoNT A protease inconclusive, Anthrax LF inh2 0, BoNT-F LC inh -4, Bead autofluor 24702* and MazEF act 2.
`CCCc1nc2c3ccccc3ccn2c1CC1CCCCC1` gave BoNT A protease -1, Anthrax LF inh2 2, BoNT-F LC inh 0 and Bead autofluor 5910.
For CC1=CC(=C(C#N)c2nc3ccccc3s2)C=C(C)N1Cc1ccco1 the results were BoNT A protease 3, Anthrax LF inh2 1, BoNT-F LC inh -4, Bead autofluor 12978 and MazEF act 605*.
For COc1cccc(-c2nnc(SCc3cccnc3)o2)c1 the results were BoNT A protease -3, Anthrax LF inh2 -2, BoNT-F LC inh -7, Bead autofluor 17724* and MazEF act -1.
For N#C/C(=C\c1ccc(-c2ccc(F)cc2)o1)C(=O)Nc1nc(-c2cccs2)cs1 the results were BoNT A protease 1, Anthrax LF inh2 3, BoNT-F LC inh 1, Bead autofluor 2530 and MazEF act 128*.
For CCN1C(C)=C(C)S/C1=C1\SC(=S)N(NC(C)=O)C1=O the results were BoNT A protease -1, Anthrax LF inh2 -3, BoNT-F LC inh -2, Bead autofluor 3312 and MazEF act -10.
COc1ccc(-c2ncccc2O)cc1 was read as BoNT A protease 0, Anthrax LF inh2 0, BoNT-F LC inh -7, Bead autofluor 2533 and MazEF act 7.
For CN(C)c1ccc(NC(=O)CC2NCCNC2=O)cc1 (centres undefined) the results were BoNT A protease inconclusive, Anthrax LF inh2 -7, BoNT-F LC inh 2, Bead autofluor 21583* and MazEF act 6.
Screening NC(N)=NCCCC(NC(=O)c1ccccc1)C(=O)Nc1ccc2ccccc2c1 (centres undefined) returned BoNT A protease 0, Anthrax LF inh2 -11, BoNT-F LC inh -3, Bead autofluor 6073 and MazEF act 33.
`CCOC(=O)C(C)Sc1ncc(OC)c(=O)[nH]1` (centres undefined) gave BoNT A protease 4, Anthrax LF inh2 6, BoNT-F LC inh 30, Bead autofluor 3869 and MazEF act 0.
`Cc1cccc(NC(=O)Oc2ccc(Cl)c3cccnc23)c1` gave BoNT A protease 0, Anthrax LF inh2 -5, BoNT-F LC inh -9, Bead autofluor 3417 and MazEF act 9.
`COC(=O)NC1CSCC1OC(=O)CN1C(=O)c2ccccc2C1=O` (centres undefined) gave BoNT A protease -2, Anthrax LF inh2 -1, BoNT-F LC inh -2, Bead autofluor 20984* and MazEF act -2.
`COC(=O)c1c(NC(=O)CSc2nnnn2-c2ccccc2)sc2c1CCC(C(C)(C)C)C2` (centres undefined) gave BoNT A protease -2, Anthrax LF inh2 -2, BoNT-F LC inh -1, Bead autofluor 23374* and MazEF act -18.
COc1cc(C(=O)N(Cc2cccnc2)Cc2cc3cc4c(cc3[nH]c2=O)OCCO4)cc(OC)c1OC was read as BoNT A protease 2, Anthrax LF inh2 1, BoNT-F LC inh 2, Bead autofluor 22318* and MazEF act 1.
`COc1cccc(CN(CC2CCCO2)S(=O)(=O)c2ccc(S(=O)(=O)N(C)C)cc2)c1` (centres undefined) gave BoNT A protease 2, Anthrax LF inh2 -2, BoNT-F LC inh 1, Bead autofluor 22709* and MazEF act -4.
`O=C(NCc1ccc(F)cc1)c1noc2c1CCCC2` gave BoNT A protease 2, Anthrax LF inh2 0, BoNT-F LC inh 1, Bead autofluor 19451* and MazEF act -11.
`Cn1c(=O)n(-c2cccc(Cl)c2)c(=O)c2c3c(sc21)COC(C)(C)C3` gave BoNT A protease -3, Anthrax LF inh2 -1, BoNT-F LC inh -5, Bead autofluor 17764* and MazEF act 4.
For CC(=NNC(=S)N1CC2CCC(CC2)C1)c1cnccn1 the results were BoNT A protease 40*, Anthrax LF inh2 54*, BoNT-F LC inh 59*, Bead autofluor 3454 and MazEF act 6.
`N#CC(c1cccc(C(F)(F)F)c1)(c1ncc(C(F)(F)F)cc1Cl)N1CCOCC1` (centres undefined) gave BoNT A protease 0, Anthrax LF inh2 -6, BoNT-F LC inh -2, Bead autofluor 23108* and MazEF act -13.
Screening COc1cc(CNC(=O)c2ccc3oc(C(C)C)nc3c2)cc(OC)c1 returned BoNT A protease 0, Anthrax LF inh2 1, BoNT-F LC inh 2, Bead autofluor 5009 and MazEF act -23.
Screening CSc1ccc(C2C(C#N)=C(N)Oc3c2ccc(=O)c2c(C)oc(C)c32)cc1 (centres undefined) returned BoNT A protease 6, Anthrax LF inh2 -1, BoNT-F LC inh -3, Bead autofluor 4722 and MazEF act 42.
Screening Cc1noc(C)c1NC(=O)N(C)C[C@H]1Oc2c(NS(=O)(=O)c3cn(C)cn3)cccc2C(=O)N([C@H](C)CO)C[C@@H]1C returned BoNT A protease 0, Anthrax LF inh2 -5, BoNT-F LC inh -4, Bead autofluor 3091 and MazEF act 5.
